Test results as given in PubChem BioAssay AID651564 (Sanford-Burnham Center for Chemical Genomics, 2012).
The other results are listed elsewhere or left out. Activity calls are given as the source filed them. Rule as the data show it: active = IC50 below about 80 µM; inactive = the rest.

Assay: isolated mitochondria fluorescence counter-assay – biochemical, uHTS hits, counter-screen for MPTP inhibitor project, dose response (AID 651564)
Conditions: isolated mitochondria counterscreen, fluorescence read-out

Which IC50 does the source give for `CCCCOc1ccc(CSC(=N)N)cc1[N+](=O)[O-]` here?
The IC50 was > 80 µM (inactive).

For `O=C(c1ccc(Cl)cc1)c1ccc(OCC(O)CN2CCCCC2)cc1` (stereo not drawn), which IC50 is on record?
Its IC50 is 34.8 µM (active).

For `Cc1cc(C)c(NC(=O)C[N+](C)(C)CC(O)COc2cccc3ccccc23)c(C)c1` (stereo not drawn), which IC50 is on record?
The IC50 was 47.5 µM (active).

For `CN(C)Cc1ccc(F)cc1Sc1cc(Cl)ccc1Cl`, which IC50 is on record?
Its IC50 is 69.1 µM (active).

With `CCCC(C(=O)OCCN(CC)CC)(c1ccccc1)c1ccccc1` as the compound, how does the IC50 read?
The IC50 was 77.1 µM (active).

Which IC50 does the source give for `CCCc1[nH]nc2c1C(c1c(C)nn(-c3ccccc3)c1Cl)C(C#N)=C(N)O2` (stereo not drawn) here?
Its IC50 is > 80 µM (inactive).

For `COc1ccc(/C=C(/CC(=O)Nc2ccc(C)cc2)c2nc3ccccc3s2)cc1`, which IC50 is on record?
Its IC50 is > 80 µM (inactive).

Which IC50 does the source give for `CCCC[C@@H]1CN=C(N)N1CCc1cc(C(F)(F)F)cc(C(F)(F)F)c1` here?
The IC50 was 28.5 µM (active).

With `Fc1ccc(N2N=C(c3cccs3)CC2c2ccco2)c(F)c1` (stereo not drawn) as the compound, how does the IC50 read?
The IC50 was > 80 µM (inactive).

Which IC50 does the source give for `N=c1n(Cc2ccc(Cl)cc2)c2ccccc2n1CC(O)c1ccco1` (stereo not drawn) here?
Its IC50 is 13.1 µM (active).

For `CCCCOC(=O)CNc1nnc(SCC(=O)OCC)[nH]c1=O`, which IC50 is on record?
Its IC50 is > 80 µM (inactive).

Which IC50 does the source give for `O=C(Nc1cccc(C(F)(F)F)c1)c1ccc(N2CCNCC2)c([N+](=O)[O-])c1` here?
Its IC50 is > 80 µM (inactive).

For `CN1CCC[C@@H]1CCO[C@](C)(c1ccccc1)c1ccc(Cl)cc1`, which IC50 is on record?
Its IC50 is > 80 µM (inactive).

With `O=C(Nc1cccc(-c2cccc(Cl)c2)c1)C1CCN(C2CCC2)CC1` as the compound, how does the IC50 read?
Its IC50 is 33.6 µM (active).

With `NC[C@H](Cc1ccccc1)NCCc1cc(C(F)(F)F)cc(C(F)(F)F)c1` as the compound, how does the IC50 read?
Its IC50 is 52.7 µM (active).

With `CCCCc1nc(NCCN)c(C#N)c2c1CSC(C)(C)C2` as the compound, how does the IC50 read?
Its IC50 is > 80 µM (inactive).

For `Brc1ccc(CSc2ccc(-c3ccco3)nn2)cc1`, which IC50 is on record?
The IC50 was > 80 µM (inactive).

Which IC50 does the source give for `CCCCCCCCCCCCN1C(=O)CSC1c1cccnc1` (stereo not drawn) here?
The IC50 was 12 µM (active).

For `FC(F)(F)COc1nc(N2CCCCC2)nc(N2CCNCC2)n1`, which IC50 is on record?
The IC50 was > 80 µM (inactive).

With `CCOC(=O)c1c(NC(=O)CSc2cn(CC)c3ccccc23)sc2c1CCC2` as the compound, how does the IC50 read?
Its IC50 is > 80 µM (inactive).

Which IC50 does the source give for `CN(C)Cc1ccccc1C1(O)c2ccccc2CSc2ccccc21` (stereo not drawn) here?
The IC50 was > 80 µM (inactive).

With `O=C(COC(=O)c1ccccc1NC(=O)c1ccco1)Nc1ccc2c(c1)OC(F)(F)O2` as the compound, how does the IC50 read?
The IC50 was 10.7 µM (active).

With `CC1(C)CC(=O)c2sc(N)nc2C1` as the compound, how does the IC50 read?
The IC50 was > 80 µM (inactive).

Which IC50 does the source give for `Cc1ccc2c(c1)C1CN(C)CCC1N2S(=O)(=O)c1ccc(Oc2ccc([N+](=O)[O-])cc2)cc1` (stereo not drawn) here?
Its IC50 is > 80 µM (inactive).

For `COCCn1c(CN2CCC(Cc3ccccc3)CC2)nc2c1c(=O)n(C)c(=O)n2C`, which IC50 is on record?
Its IC50 is 5.73 µM (active).

For `Clc1ccc(-c2cc(C3CCNCC3)[nH]n2)c(Cl)c1`, which IC50 is on record?
Its IC50 is > 80 µM (inactive).

Which IC50 does the source give for `O=C(NC1CCN(Cc2ccccc2)CC1)c1cc(Br)c(Br)[nH]1` here?
Its IC50 is > 80 µM (inactive).

Which IC50 does the source give for `NC(N)=N/N=C/c1ccc(Cl)c([N+](=O)[O-])c1` here?
The IC50 was 71.5 µM (active).

Which IC50 does the source give for `CCNCCC(=O)N1c2ccccc2Sc2ccc(NC(=O)OCC)cc21` here?
The IC50 was > 80 µM (inactive).

With `Cc1nn(Cc2ccccc2)c2c1C(c1ccccc1)C(C#N)=C(N)O2` (stereo not drawn) as the compound, how does the IC50 read?
Its IC50 is 69.8 µM (active).

For `COc1ccc2sc(N(CCCN(C)C)C(=O)c3ccc(S(=O)(=O)N(C)C4CCCCC4)cc3)nc2c1`, which IC50 is on record?
The IC50 was 66.5 µM (active).

Which IC50 does the source give for `Cc1ccc(-c2noc(CCC(=O)Nc3ccccc3N3CCN(C)CC3)n2)cc1` here?
The IC50 was > 80 µM (inactive).

For `C[C@@H](CN1CCC[C@H]1CN1C(N)=NC[C@@H]1Cc1ccccc1)N1C[C@@H](Cc2ccccc2)N(CCCC2CCCC2)C1=N`, which IC50 is on record?
Its IC50 is 16.3 µM (active).
